Here are results for 19 molecules from PubChem BioAssay (Tox21).

Inconclusive results are not listed. The source made the active and inactive calls. Calls follow the shape of the dose curve; as a rule, active = well fitted curve in the direction sought with a large enough effect in the repeat runs; inconclusive = weak or mixed curves; inactive = no such curve, though single readings can be large; an effect the other way counts as inactive or inconclusive.

The nature of test [1]: A CellTox Green Cytotoxicity Assay to monitor cytotoxicity in HepG2 cells - 0 hour (AID 1224882). Also: nearly all actives have a fitted effect of over 35% in size. In a few lines: (§1)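 HepG2, 600 cells/well premixed w/ CellTox Green; 5 h settle, 37 C/5% CO2; pintool cpd add (DMSO); 37 C, 40 h; fluorescence read at 0, 8, 16, 24, 32, 40 h.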
Test [2] is described as follows: A CellTox Green Cytotoxicity Assay to monitor cytotoxicity in HepG2 cells - 32 hour (AID 1224883). Also: nearly all actives have a fitted effect of over 50% in size. Also: potency is read from the fitted curve at half-maximal effect. In a few lines: as §1
Test [3] can be described thus: A CellTox Green Cytotoxicity Assay to monitor cytotoxicity in HEK293 cells - 8 hour (AID 1224884). Also: nearly all actives have a fitted effect of over 35% in size. Also: potency is read from the fitted curve at half-maximal effect. The method in brief: (§2)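 Read-out: fluorescence of a cell-impermeant cyanine dye staining DNA of dead cells, proportional to cytotoxicity. HEK293, 600 cells/well with reagent, compound (23 nL DMSO) added after 5 h; reads at 0, 8, 16, 24, 32, 40 h.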
Test [4] is described as follows: qHTS RealTime-Glo MT Cell Viability Assay in HepG2 cells - 16 hour (AID 1224885). Also: nearly all actives have a fitted effect of over 50% in size. Also: potency is read from the fitted curve at half-maximal effect. In a few lines: (§3)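 Cells + NanoLuc/prosubstrate dispensed (600 cells/well) → 5 h at 37 C/5% CO2 → compounds in DMSO transferred → 40 h incubation at 37 C, luminescence read at 0, 8, 16, 24, 32, 40 h.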
(qHTS replaces the single test concentration by a dilution series.)

A short description of test [5]: qHTS RealTime-Glo MT Cell Viability Assay in HEK293 cells - 24 hour (AID 1224886). Also: nearly all actives have a fitted effect of over 50% in size. Also: potency is read from the fitted curve at half-maximal effect. In a few lines:
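Tox21 10K qHTS, HEK293, 600 cells/well, RealTime-Glo reagent co-dispensed with cells; 5 h preincubation, compound by pintool, 37 C, luminescence at 0–40 h.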

Test [6] can be described thus: qHTS RealTime-Glo MT Cell Viability Assay in HEK293 cells - 8 hour (AID 1224887). Also: nearly all actives have a fitted effect of over 50% in size. Also: potency is read from the fitted curve at half-maximal effect. In a few lines: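 Luminescence readout at each listed time point; HEK293, 600 cells/well, RealTime-Glo MT reagent added with cells; compounds pinned (23 nL in DMSO) after 5 h at 37 C; continuous culture at 37 C.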
The nature of test [7]: A CellTox Green Cytotoxicity Assay to monitor cytotoxicity in HEK293 cells - 16 hour (AID 1224888). Also: nearly all actives have a fitted effect of over 35% in size. In a few lines: as §2
The nature of test [8]: qHTS RealTime-Glo MT Cell Viability Assay in HepG2 cells - 0 hour (AID 1224889). Also: nearly all actives have a fitted effect of over 50% in size. In a few lines:
as §3

A short description of test [9]: A CellTox Green Cytotoxicity Assay to monitor cytotoxicity in HepG2 cells - 8 hour (AID 1224890). Also: nearly all actives have a fitted effect of over 45% in size. Also: potency is read from the fitted curve at half-maximal effect. The method in brief: as §1
Test [10] in a line: qHTS assay to identify small molecule antagonists of the estrogen receptor alpha (ER-alpha) signaling pathway using the BG1 cell line in the presence of 0.1 nM 17-beta-estradiol - cell viability counter screen (AID 1259241). Also: nearly all actives have a fitted effect of over 40% in size. The method in brief:
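The cell line endogenously expresses full-length ER-alpha and carries four EREs driving luciferase. Cells are cultured 5 days hormone-free, treated 22 hr with compounds and 0.1 nM estradiol, then viability is read by fluorescence.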

Regarding `CCN(CC)C(C)C(=O)c1ccccc1` (stereo not drawn), the call in [1] and in test [10] was inactive. For the same molecule, the Potency result in test [2], in test [3], in test [4], in [5], in test [6] and in test [7] was “inactive” throughout. In addition, the Potency result in test [8] and in test [9] was “inactive” throughout.
For `CCOC(=O)/C=C(C)/C=C/C[C@@H](C)CCCC(C)C`, the molecule was classed as inactive in [1] and in test [10]. Besides, the Potency entry in [2], in test [3], in [4], in [5], in [6] and in test [7] was “inactive” each time. Besides, the Potency result in test [8] and in [9] was “inactive” throughout.
Take `CCSC(=O)N(CC)C1CCCCC1`: the molecule was called inactive in test [1] and in [10]. The Potency result in [2], in test [3], in [4], in test [5], in [6] and in test [7] was “inactive” throughout. Also, the Potency result in test [8] and in test [9] was “inactive” each time.
Take `[O]=[Cd]`: the call in [1] and in test [10] was inactive. Also, the Potency entry in test [2], in [3], in test [4], in [5], in test [6] and in test [7] was “inactive” each time. The Potency result in [8] and in [9] was “inactive” throughout.
As to `Clc1ccccc1N1CCNCC1`, the result in [1] and in [10] was inactive. The Potency result in [2], in [3], in test [4], in test [5], in [6] and in test [7] was “inactive” throughout. For the same molecule, the Potency result in test [8] and in test [9] was “inactive” throughout.
With `CCOP(=S)(OCC)SCSP(=S)(OCC)OCC`, the outcome in test [1] and in [10] was inactive. Also, the Potency entry in test [2], in test [3], in test [4], in test [5], in test [6] and in [7] was “inactive” in each case. For the same molecule, the Potency result in test [8] and in test [9] was “inactive” throughout.
For the molecule `O=C1OC(CCN2CCCCC2)OC1(c1ccccc1)c1ccccc1` (stereo not drawn), the molecule was classed as inactive in test [1] and in test [10]. The Potency entry in test [2], in [3], in test [4], in [5], in [6] and in test [7] was “inactive” throughout. In addition, the Potency entry in test [8] and in test [9] was “inactive” in each case.
In the case of `CN1CCC(N(Cc2ccccc2)c2ccccc2)CC1`, the call in [1] and in test [10] was inactive. In addition, the Potency entry in test [2], in [3], in test [4], in test [5], in test [6] and in test [7] was “inactive” throughout. The Potency result in test [8] and in [9] was “inactive” each time.
Turning to `CCN(Cc1ccc(Cl)nc1)/C(=C/[N+](=O)[O-])NC`, the result in test [1] and in [10] was inactive. In addition, the Potency result in [2], in test [3], in [4], in test [5], in [6] and in [7] was “inactive” throughout. The Potency entry in [8] and in test [9] was “inactive” each time.
Take `CNC(=O)Oc1ccc(N(C)C)c(C)c1`: the molecule was called inactive in [1] and in test [10]. Moreover, the Potency result in [2], in test [3], in test [4], in [5], in [6] and in test [7] was “inactive” in each case. The Potency result in test [8] and in test [9] was “inactive” each time.
Consider `ClCC(Cl)(Cl)Cl`, for which the molecule was called inactive in test [1] and in [10]. The Potency result in test [2], in [3], in [4], in test [5], in test [6] and in test [7] was “inactive” throughout. The Potency result in [8] and in test [9] was “inactive” in each case.
For the molecule `CCC(C)(C)c1cc(-n2nc3ccccc3n2)c(O)c(C(C)(C)CC)c1`, the molecule was classed as inactive in test [1] and in test [10]. Further, the Potency result in test [2], in [3], in test [4], in [7], in test [8] and in test [9] was “inactive” each time. The Potency in test [5] was 24.9 µM (active).
With `CCCSP(=S)(OCC)Oc1ccc(Cl)cc1Cl` (stereo not drawn), in test [1], the molecule was called inactive. The Potency result in test [2], in test [3], in test [4], in [5], in [6] and in test [8] was “inactive” each time. The Potency result in test [9] is “inactive”.
Turning to `CC1CCCCC1NC(=O)Nc1ccccc1` (stereo not drawn), the call in test [1] and in [10] was inactive. Also, the Potency entry in test [2], in test [3], in test [4], in test [5], in test [8] and in test [9] was “inactive” each time.
As for `N#CC(CCc1ccc(Cl)cc1)(Cn1cncn1)c1ccccc1` (stereo not drawn), the call in test [1] was inactive. In addition, the Potency in test [2] was 21.9 µM (active); in test [4], 27.5 µM (active); in test [5] it was 17.4 µM (active); in test [6], 21.9 µM (active); in [9], 34.7 µM (active). The Potency result in test [3] was “inactive”.
As for `CCC(C)n1c(=O)[nH]c(C)c(Br)c1=O` (stereo not drawn), the call in test [1] and in test [10] was inactive. Moreover, the Potency result in [2], in test [3], in test [4], in test [5], in test [6] and in test [8] was “inactive” in each case. Further, the Potency result in test [9] is “inactive”.
Consider `CC1(C)C(=O)NC(=O)NC1=O`, for which the outcome in test [1] and in [10] was inactive. The Potency entry in test [2], in test [4], in [5], in [6], in test [8] and in test [9] was “inactive” each time. In test [3], the Potency was 49 µM (active).
As to `O=S(=O)(O)C(F)(F)C(F)(F)C(F)(F)C(F)(F)C(F)(F)C(F)(F)F`, the outcome in test [1] and in test [10] was inactive. Besides, the Potency result in test [2], in [3], in [4], in test [5], in [6] and in test [8] was “inactive” each time. For the same molecule, the Potency entry in test [9] is “inactive”.
`CC(C)NCC(O)c1ccc(N)c(C#N)c1` (stereo not drawn): the molecule was classed as inactive in test [1] and in test [10]. The Potency result in test [2], in test [3], in test [4], in test [5], in test [6] and in test [8] was “inactive” throughout. Also, the Potency result in test [9] was “inactive”.
